In all, about 52,000 compounds went through this assay and about 4,300 (8.3%) were called active. The sample as a whole holds a higher share of actives than the screen did. Values without a mark were called inactive. Rule as the data show it: active = survival mostly below about 52% (no sharp cut-off); inactive = mostly above about 56%.

The assay deals with DeltatarO mutant. Put plainly: S. aureus survival, RN4220 and DeltatarO strains – OD600, teichoic acid synthesis inhibitors, primary screen (AID 463173). To be noted: S. aureus RN4220 wild type/DeltatarO growth, OD600, 18 h, active compounds read low, screened at 18.75 µg/mL (by protocol).
Regarding `Cc1ccc(C(C)C)c(OCCSc2nc3ccccc3n2CC(O)CO)c1` (stereo not given), the survival is 48%.
In the case of `COc1ccccc1NC(=O)c1cc2c([nH]c1=O)CC(C)(C)CC2=O` it was 90%; in that of `CCOc1ccccc1C(=O)N1CCC(c2nc3ccccc3o2)CC1`, 80%.
With `O=C(Cc1cccs1)Nc1ccccc1` the figure was 70%; with `O=C(NCCc1ccc(Cl)cc1)c1cc(-c2ccc(Cl)cc2)n[nH]1`, 68%; with `COc1cc2[nH]c(=O)c(C(=O)NC3CCCC3)c(O)c2cc1OC`, 98%.
`COc1ccc(CNC(=O)CSc2n[nH]c(-c3ccc(F)cc3)n2)cc1`: the survival was 109%.
For `COc1cccc(CSc2nc3cc(OC)c(OC)cc3c3nc(CCn4nc(C)cc4C)nn23)c1`, the survival is 60% (active).
With `CCCCn1c(C2CC(=O)N(c3ccc(OCC)cc3)C2)nc2ccccc21` (stereo not given) the figure was 63%; with `Cc1cc(=O)n(Cc2ccccc2Cl)c2c1c(C)nn2-c1ccccc1`, 100%; with `COc1ccc(C2C=C(c3ccccc3)Nc3nc(NC(=O)/C=C/c4ccccc4Cl)nn32)cc1` (stereo not given), 96%.
As to `COc1ccccc1NC(=O)C1CCN(c2cnccn2)CC1`, the survival was 54% (active).
`CCCCCC(=O)N1c2ccccc2C(C)(c2ccccc2)CC1(C)C` (stereo not given): the survival is -2% (active).
With `CCOC(=O)c1noc2ncnc(N3CCN(c4ccccc4OC)CC3)c12`, the survival is 77%.
`CC(C)Cc1nn2c(=O)cc(COC(=O)c3ccccc3NC(=O)c3ccccc3)nc2s1`: the survival is 117%.
Take `Cc1ccc(Cc2c(C)nc3nc(SCC(=O)NC(C)c4ccccc4)nn3c2C)cc1` (stereo not given): the survival was 53%.
With `Cc1ccc(OCc2ccc(-c3nc(C#N)c(N4CCC(C)CC4)o3)o2)cc1`, the survival is 58%.
For `CCC1CN(C(=O)NCc2ccc(F)cc2)c2cc(Cl)ccc2O1` (stereo not given), the survival was 39% (active).
Turning to `CC(C(=O)NCc1ccco1)N1CCN(C)CC1` (stereo not given), the survival is 95%.
As to `COc1ccc(NC(=O)CSC2=Nc3ccccc3C3=NC(CCC(=O)NCc4cccs4)C(=O)N23)cc1` (stereo not given), the survival is 93%.
For `CC(C)NC(=O)c1ccc(Cn2c(SCc3ccc(F)cc3)nc3cccnc32)cc1`, the survival was 55%.
In the case of `COc1cccc(C(=O)Nc2ccc3nc(SCC(=O)N4CCc5ccccc54)sc3c2)c1` it was 59%; in that of `Cc1ccc(CCNc2nc3ccccc3c3nc(-c4cccnc4)nn23)cc1`, 66%; in that of `COCCN(CCOC)c1ncnc2c1c(-c1ccccc1)cn2-c1ccc(C)c(Cl)c1`, 67%.
In the case of `O=C(Nc1cccc(F)c1)C1CCN(S(=O)(=O)c2ccc3[nH]c4c(c3c2)CCCCC4)CC1` it was 89%; in that of `Cc1cc(=O)n(CC(=O)Nc2ccc(Cl)c(Cl)c2)c(-n2nc(C)cc2C)n1`, 117%.
With `CCc1ccc(-n2c(CCC(=O)O)ccc2-c2cccs2)cc1` the figure was 52%; with `CN1CCN(Cn2c(O)c(N=NC(=O)c3ccc(Br)cc3)c3cc(Br)ccc32)CC1`, 87%; with `CN(C)Cn1c(O)c(N=NC(=O)c2ccccc2)c2ccccc21`, 93%.
For the compound `CN(c1ccccc1)S(=O)(=O)c1nnc(NC(=O)C2CCCCC2)s1`, the survival is 65%.
In the case of `CCCN(C(=O)c1cc2c(s1)-c1ccccc1SC2)c1ccccc1F` it was 1% (active).
With `O=C(NCCc1ccc(Cl)cc1)c1ccc2c(c1)N(Cc1ccccc1)CCS2`, the survival was 102%.
With `CCn1cc2nc(SCc3ccccc3)n(Cc3ccc(C)cc3)c(=O)c2n1` the figure was 93%; with `CCOc1ccc(C(=O)N2CC(=O)Nc3ccc(F)cc3C2c2ccc(F)cc2)cc1` (stereo not given), 148%.
With `COc1ccc(NC(=O)Cn2c(=O)n(CCCC(=O)NCc3ccccc3Cl)c(=O)c3ccccc32)c(OC)c1`, the survival is 125%.
In the case of `COc1ccc(OC)c2sc(N3CCN(C(=O)C4COc5ccccc5O4)CC3)nc12` (stereo not given) it was 88%.
As to `CCOc1ccccc1NC(=O)CSc1nnc(CC)c(CC)n1`, the survival is 73%.
Consider `CCn1c(C(=O)Nc2ccccc2C(=O)OC)cc2sc(Cl)cc21`, for which the survival is 31% (active).
With `Cc1cccc(C)c1NC(=O)c1ccc2nc(CCc3ccccc3)oc2c1` the figure was 69%; with `COCCn1nnnc1C(c1ccc2ncccc2c1)N1CCc2ccccc21` (stereo not given), 98%; with `O=C(NC1CC(=O)N(c2ccc(F)cc2)C1)C(c1ccccc1)c1ccccc1` (stereo not given), 124%.
Consider `COc1cc(CNc2ccc3[nH]c(=O)[nH]c3c2)cc(Cl)c1OCc1ccccc1F`, for which the survival was 78%.
With `CCOC(=O)c1ccccc1NC(=O)Nc1cc2c(cc1N1CCCC1)n(C)c(=O)n2C`, the survival is 108%.
`CCc1cccc(NC(=O)c2nnn(Cc3ccc(SC)cc3)c2N)c1`: the survival was 59%.
In the case of `O=C(Nc1cccc(C(=O)OCc2cc(=O)n3nc(C4CC4)sc3n2)c1)c1ccc(F)cc1` it was 70%; in that of `COC(=O)C(Cc1c[nH]c2ccccc12)NC(=O)COc1cccc(C)c1` (stereo not given), 65%.
With `COc1cc(NC(=O)C(Cc2ccccc2)NS(=O)(=O)c2cccs2)cc(OC)c1` (stereo not given) the figure was 102%; with `CCc1ccc(S(=O)(=O)c2cn(C)c3cc(OC)c(OC)cc3c2=O)cc1`, 121%; with `Cc1cc(OCCn2c(C3CC(=O)N(Cc4ccc(F)cc4)C3)nc3ccccc32)ccc1Cl` (stereo not given), 1% (active).
`O=C(C1CC1)N1CCc2cc(Br)cc(S(=O)(=O)N3CCN(c4cccc(Cl)c4)CC3)c21`: the survival is 62%.
In the case of `CC(=O)Nc1ccc(NC(=O)C(NS(=O)(=O)c2ccc(Br)s2)c2ccccc2)cc1` (stereo not given) it was 93%.
Consider `O=C(Nc1ccccc1Cl)c1cc2c(-c3ccccc3)nn(-c3ccccc3)c2s1`, for which the survival is 56%.
In the case of `Cc1c(C(=O)NCc2cccc(Br)c2)oc2ccc3c(c12)C(=O)CC(C)(C)O3` it was 61%.
With `COc1ccc(C(=O)Nc2ccc(-c3nnc4n3CCCCC4)cc2)cc1` the figure was 0% (active); with `CCc1ccc2ncc3c(-c4ccc(C)cc4)nn(CC(=O)NCc4ccccc4)c3c2c1`, 57%.
As to `COc1ccccc1CNC(=O)CSc1nc2nc(C)c(Cc3ccccc3Cl)c(C)n2n1`, the survival is 46% (active).
With `Cc1cc(C)cc(C(=O)Nc2c(C(=O)Nc3ccccc3F)oc3ccccc23)c1` the figure was 80%.
With `Cc1ccccc1Cn1nnc2c(=O)[nH]c(C3CCCN(C(=O)c4ccc(C(C)(C)C)cc4)C3)nc21` (stereo not given) the figure was 7% (active); with `COc1ccc(-c2noc(CSc3nnc(-c4ccncc4)n3-c3ccc(C)cc3)n2)cc1`, 55%.
In the case of `CNS(=O)(=O)c1cn(CC(=O)N2CCN(c3ccccc3F)CC2)cc1S(=O)(=O)NC` it was 71%.

Source of the values: PubChem BioAssay AID463173 (ICCB-Longwood Screening Facility, Harvard Medical School, 2010).
